Reference: PubChem BioAssay AID1159580 (chemical genetic matrix, 2015)
Screen size: about 5,500 compounds; about 2,000 (36%) were called active. Roughly 18% stayed inconclusive and do not appear here. Cut-off read from the data, not from the text of the source: active = normalized growth mostly below about 0.91 (no sharp cut-off); inconclusive = no clear call, values can overlap the other calls; inactive = mostly above about 0.92. The list shows a part of the results.

Assay: chemical genetic growth profiling, strain panel (AID 1159580);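 note: tested at 20 µM; growth read once vehicle control cultures reached saturation at 30 °C; 1 = growth at the plate median or of vehicle wells; lower values mean less growth of the strain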
Details: S. cerevisiae deletion strains, growth OD

Measured: normalized growth

CC1(C)C(=O)C=CC2(C)C3CCC4(C)C(c5ccoc5)CC5OC54C3C(O)CC12 (stereo unspecified)
inactive: locus YAL013W, strain DEP1, active compounds read low 0.975 | locus YBR021W, strain FUR4, active compounds read low 0.985 | locus YBR229C, strain ROT2, active compounds read low 0.995 | locus YCL029C, strain bik1, active compounds read low 1.01 | locus YDL035C, strain GPR1, active compounds read low 0.942 | locus YDL074C, strain BRE1, active compounds read low 0.862 | locus YDL101C, strain DUN1, active compounds read low 0.958 | locus YDL134C, strain PPH21, active compounds read low 0.945 | locus YDL185W, strain tfp1, active compounds read low 1.02 | locus YDL192W, strain arf1, active compounds read low 0.986 | locus YDR101C, strain arx1, active compounds read low 0.98 | locus YDR162C, strain NBP2, active compounds read low 0.882 | locus YDR318W, strain mcm21, active compounds read low 0.992 | locus YDR388W, active compounds read low 1.02 | locus YDR502C, strain sam2, active compounds read low 1.01 | locus YER110C, active compounds read low 1.03 | locus YER155C, strain BEM2, active compounds read low 0.988 | locus YER167W, strain BCK2, active compounds read low 0.961 | locus YGL078C, strain dbp3, active compounds read low 1.02 | locus YGL086W, strain mad1, active compounds read low 0.975 | locus YGL248W, strain PDE1, active compounds read low 0.958 | locus YGR135W, strain pre9, active compounds read low 0.984 | locus YGR229C, strain SMI1, active compounds read low 0.868 | locus YGR252W, strain gcn5, active compounds read low 0.981 | locus YHR030C, strain SLT2, active compounds read low 1 | locus YHR079C, strain IRE1 (second series), active compounds read low 1.02 | locus YHR094C, strain hxt1, active compounds read low 1.02 | locus YHR129C, strain ARP1, active compounds read low 0.977 | locus YHR200W, strain rpn10, active compounds read low 0.993 | locus YIL066C, strain RNR3, active compounds read low 0.926 | locus YIL073C, strain SPO22, active compounds read low 0.999 | locus YIL125W, strain kgd1, active compounds read low 0.999 | locus YIR030C, strain dcg1, active compounds read low 1.01 | locus YJL095W, strain BCK1, active compounds read low 0.884 | locus YJL134W, strain LCB3, active compounds read low 0.992 | locus YJL168C, strain set2, active compounds read low 1.01 | locus YJL187C, strain SWE1 (second series), active compounds read low 0.955 | locus YJR075W, strain HOC1, active compounds read low 0.981 | locus YKL009W, strain mrt4, active compounds read low 1.01 | locus YKL068W, active compounds read low 1.01 | locus YKL085W, strain MDH1 (second series), active compounds read low 1 | locus YKL085W, strain MDH1, active compounds read low 1 | locus YKR001C, strain vps1, active compounds read low 0.984 | locus YLR039C, strain RIC1, active compounds read low 0.785 | locus YLR058C, strain SHM2, active compounds read low 0.975 | locus YLR102C, strain apc9, active compounds read low 1.01 | locus YLR268W, strain sec22, active compounds read low 0.987 | locus YLR330W, strain CHS5, active compounds read low 0.965 | locus YLR371W, strain rom2, active compounds read low 1 | locus YLR418C, strain cdc73, active compounds read low 0.951 | locus YML016C, strain PPZ1, active compounds read low 0.993 | locus YML032C, strain rad52, active compounds read low 1 | locus YML124C, strain tub3, active compounds read low 1.01 | locus YMR078C, strain ctf18, active compounds read low 1 | locus YMR223W, strain ubp8, active compounds read low 0.993 | locus YMR307W, strain GAS1, active compounds read low 0.842 | locus YNL067W, strain RPL9B, active compounds read low 0.978 | locus YNL128W, strain TEP1, active compounds read low 0.972 | locus YNL153C, strain GIM3, active compounds read low 0.983 | locus YNL233W, strain BNI4, active compounds read low 0.938 | locus YNL250W, strain rad50, active compounds read low 1.02 | locus YNL271C, strain bni1, active compounds read low 1.01 | locus YNL298W, strain CLA4, active compounds read low 1.03 | locus YNL307C, strain MCK1, active compounds read low 1 | locus YNR052C, strain pop2, active compounds read low 0.995 | locus YOL006C, strain TOP1, active compounds read low 0.956 | locus YOL012C, strain htz1 1.23 | locus YOL147C, strain pex11, active compounds read low 1 | locus YOR061W, strain CKA2, active compounds read low 0.979 | locus YOR069W, strain VPS5, active compounds read low 0.989 | locus YOR136W, strain idh2, active compounds read low 1.02 | locus YOR144C, strain elg1, active compounds read low 1.01 | locus YOR184W, strain ser1, active compounds read low 0.886 | locus YOR316C, strain cot1, active compounds read low 1.02 | locus YPL055C, strain LGE1, active compounds read low 0.928 | locus YPL241C, strain CIN2, active compounds read low 0.995 | locus YPR119W, strain clb2, active compounds read low 1.02 | locus YPR141C, strain kar3, active compounds read low 1.01 | locus YPR163C, strain tif3, active compounds read low 1.02 | locus YPR167C, strain met16, active compounds read low 1 | strain wtn01, active compounds read low 0.993
